Screens: PubChem, several laboratories
This is a sample that favours compounds with a hit; in the whole collection about 1.8% have one here.
AI-2 QS mod – Vibrio harveyi AI-2 quorum sensing modulation; actives 0.4% (n = 300,000); Vibrio harveyi JMH597 AI-2 luminescence/OD600 ratio, 9 h; hits give low values; strain lacks LuxN and CqsS sensors; 0 = neutral-control median; activity change, % at 7.5 µM; in the data active = activity change below about -75%, passing the limit was not always enough; inconclusive = no clear call, values can overlap the other calls;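 note: luminescence divided by OD600 gain over 9 h not by final OD600 alone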
Mot1-301 SUMO – blocks SUMOylation pathway, rescuing yeast Mot1-301 growth | actives 1% (n = 320,000) | S. cerevisiae Mot1-301 growth rescue, ATP luminescence, 38.5C; percent above DMSO median, 100 means doubled | growth rescue, % at 18.8 µM | AID 2716;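 active = every valid replicate shows activation above 250% relative to neutral control wells; inactive = the rest, any valid replicate at or below 250%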;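 note: OY570 slx delta 5 strain wells were the positive control but not used for scaling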
ARNT-TACC3 inh – disrupts binding between human ARNT and TACC3 | Q9Y6A5 | inhibition, % at 9.99 µM | AlphaScreen His-ARNT PAS-B/GST-TACC3 binding, luminescence; TACC3 fragment carries E629A point mutation | actives 0.66% (n = 390,000);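 active = mean inhibition of replicates at least 50% and at least half of replicates each reaching 50%; inconclusive = half or more replicates reach 50% but mean below 50%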;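 note: 0% = complete ARNT plus TACC3 wells and 100% = ARNT alone without TACC3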
Bfl-1 A1 inh – inhibitors of the anti-apoptotic protein A1, read as caspase activation; actives 0.066% (n = 330,000); MEF A1-2A-BIM cells, Caspase-Glo 3/7 luminescence, 3 h; percent of clofoctol response, vehicle zero; caspase activation, % (test concentration not listed);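 active = over half of replicate activation scores above 10%, or exactly half above 10 with the replicate mean above 10; inconclusive = replicate mean below 10 yet half the replicates above 10; inactive = over half of replicates below 10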
aDG glyco act – alpha-DG glycosylation activation | Pro5-aDG cells, alpha-DG glycosylation AlphaScreen (IIH6); 0% Pro5, 100% B10-LARGE cell signal | activation, % at 10 µM | actives 0.22% (n = 360,000) | AID 624168;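 active = activation of at least 8% versus controls, or a plate z-score of at least 8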;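 note: Pro5 are CHO cells carrying HIG-tagged alpha-DG that lacks glycosylation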
JMH597 growth rt – retest: blocks Vibrio harveyi JMH597 growth; OD600 absorbance, 9 h; lacks LuxN and CqsS sensors; shares compounds with AI-2 QS mod; growth inhibition, % at 7.5 µM; AID 2726; actives 1% (n = 750);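 active = every replicate shows growth inhibition above 50%; inconclusive = at least half, but not all, replicates pass that cutoff; inactive = fewer than half of replicates pass it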
BB721 lum counter – retest counter-screen: BB721 constitutive quorum sensing luminescence decrease. shares compounds with AI-2 QS mod. Vibrio harveyi BB721 luminescence, 9 h. inhibition, % at 7.5 µM. actives 95% (n = 750);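 active = inhibition above about 80% in every replicate, not just on average, limit read from the data; inconclusive = at least half of replicates past the limit, but not all; inactive = fewer than half of replicates past the limit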
BB721 growth – retest: blocks Vibrio harveyi BB721 growth; AID 2728; growth inhibition, % at 7.5 µM; OD600 absorbance, 9 h; shares compounds with AI-2 QS mod; actives 3% (n = 750);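 active = every replicate shows growth inhibition above 50%; inconclusive = at least half but not all replicates above 50% inhibition; inactive = under half of replicates above 50% inhibition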
AI-2 QS JMH597 – Vibrio harveyi AI-2 signaling luminescence modulation – JMH597 strain, confirmation | shares compounds with AI-2 QS mod | Vibrio harveyi JMH597 AI-2 quorum sensing luminescence, 9 h; luxN and CqsS knockout, AI-2 only | inhibition, % at 7.5 µM | actives 97% (n = 750);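 active = every replicate shows more than 75% inhibition of signal versus neutral control wells; inconclusive = half to three quarters of replicates exceed 75% inhibition; inactive = fewer than half of replicates exceed 75% inhibition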
* marks the source's active call; other numbers are inactive results; u = inconclusive; x = no result given.

SMILES	AI-2 QS mod	Mot1-301 SUMO	ARNT-TACC3 inh	Bfl-1 A1 inh	aDG glyco act	JMH597 growth rt	BB721 lum counter	BB721 growth	AI-2 QS JMH597
CC(C)(C)c1ccc(/C=N/NC(=O)C2CCCC2)cc1	-83.2*	28.3	3.7	-0.6	0.3	31.5	96.2*	u	97.1*
Clc1ccc(-c2noc(COc3ccccc3)n2)cc1	u	51.3	-3.2	-0.2	0.0	1.2	86.1*	15.2	93.7*
Cc1ccccc1NCCC(=O)Nc1ccc(F)cc1	-87.3*	-21.4	-4.3	-0.3	-0.1	18.2	95.4*	14.6	96.8*
CCOC(=O)CC(NS(=O)(=O)c1ccc(OC)c(C)c1)c1cccc([N+](=O)[O-])c1 (stereo unspecified)	11.5	11.4	-3.0	0.0	0.3	x	x	x	x
CN1CCN(CC(=O)N/N=C/c2ccc(F)c(F)c2)CC1	23.6	5.8	-1.9	0.5	-0.2	x	x	x	x
CCN1CCN(c2ncnc3scc(-c4ccc(OC)cc4)c23)CC1	21.9	6.4	-3.0	1.5	-0.2	x	x	x	x
O=C(Cc1ccc(Br)cc1)Nc1ccc(S(=O)(=O)NCC2CCCO2)cc1 (stereo unspecified)	-96.3*	-1.8	2.8	0.1	0.9	30.9	99.3*	-173.3	99.5*
O=C(NCc1ccc(Cl)cc1)c1cc2ccccn2n1	-84.0*	-3.6	x	0.4	-0.2	36.1	92.3*	25.4	95.2*
Cn1nnnc1SC1CC(=O)N(c2ccccc2)C1=O (stereo unspecified)	25.2	7.0	0.9	-1.0	-0.1	x	x	x	x
O=c1cc(CSc2ccc(Cl)cc2)nc2nc[nH]n12	13.2	-1.7	0.2	-1.7	0.0	x	x	x	x
CCc1cc(C(=O)Nc2ccccc2N2CCOCC2)sc1C	x	52.4	-7.1	2.7	0.1	x	x	x	x
COCCOC(=O)C(C#N)c1nc2ccccc2nc1N1CCN(Cc2ccccc2)CC1 (stereo unspecified)	26.3	-0.7	23.8	0.0	-0.2	x	x	x	x
COc1ccc(/C=N/NC(=O)Cn2cnc3ccccc3c2=O)cc1OC	-91.4*	-7.9	-2.3	0.8	0.1	-6.3	96.8*	-11.6	97.5*
Brc1cccc(CSc2nnc(-c3ccncc3)o2)c1	-85.5*	12.5	-9.0	0.4	1.1	14.6	94.9*	6.2	95.8*
O=C(Nc1cccc(Cl)c1)OCc1cnc(Cl)s1	u	-8.1	0.3	0.0	0.4	17.7	92.0*	22.3	91.9*
O=C(Nc1ccc(NC(=O)c2ccco2)cc1)c1ccco1	10.0	9.7	-10.4	0.9	-0.3	x	x	x	x
Cc1nn(CC(=O)Nc2ccc(C(=O)N3CCCC3)cc2)c(=O)c2ccccc12	-82.7*	8.0	-42.6	1.4	0.0	-28.9	94.5*	-22.2	95.8*
O=C(NCC(c1ccco1)N1CCN(c2ccccc2F)CC1)C(=O)NC1CCCCC1 (stereo unspecified)	24.5	5.0	4.7	-0.1	0.0	x	x	x	x
Cc1nn(CC(=O)Nc2ccc(S(N)(=O)=O)cc2)c(=O)c2ccccc12	-83.9*	-8.7	-3.0	-2.2	-0.2	-11.4	97.9*	-14.0	98.6*
Cc1sc2nc(CSCC(=O)Nc3cc(F)ccc3F)[nH]c(=O)c2c1C	x	109.2	7.2	2.5	0.0	x	x	x	x
C[C@@H]1CN([C@@H](C)CO)C(=O)c2cc(C#CC3CCCCC3)cnc2O[C@@H]1CN(C)C(=O)C1CCCCC1	x	x	6.1	x	x	x	x	x	x
COc1cc2c(cc1OC)-c1cc(NC3CCCCCCC3)nc(=O)n1CC2	43.4	-21.8	12.5	0.7	-0.6	x	x	x	x
COc1ccc(Cc2nc(-c3ccc(Cl)cc3)no2)cc1	-88.4*	19.2	-5.7	0.4	0.3	10.0	96.7*	-5.3	98.0*
Cc1c(O)ccc(NS(=O)(=O)c2ccccc2)c1C	18.4	2.4	-3.8	0.2	0.2	x	x	x	x
O=C(c1cc(-c2ccc(Cl)c(Cl)c2)on1)N1CCOCC1	21.9	137.2	x	-1.6	0.0	x	x	x	x
SMILES	AI-2 QS mod	Mot1-301 SUMO	ARNT-TACC3 inh	Bfl-1 A1 inh	aDG glyco act	JMH597 growth rt	BB721 lum counter	BB721 growth	AI-2 QS JMH597
C=CCNC(=S)NNC(=O)C(CCC(C)C)CC(C)(C)O (stereo unspecified)	0.4	-12.9	3.0	0.1	4.1	x	x	x	x
c1ccc(-c2ccc(-c3cnc4n3CCCCC4)cc2)cc1	-85.7*	19.9	6.5	-0.4	0.6	-5.1	84.1*	-21.8	90.0*
Cc1ccc(N2C(=O)c3ccccc3NC2c2ccccc2O)cc1 (stereo unspecified)	-1.3	-16.1	32.4	-4.1	0.6	x	x	x	x
COc1cc(/C=N/NC(=O)Cn2nnc3ccccc32)ccc1O	-87.1*	6.3	x	0.9	0.3	-25.3	94.4*	-29.5	96.1*
O=C(NCc1ccccc1)c1cc(-c2cccs2)on1	-42.4	-1.3	-14.5	0.0	-0.2	x	x	x	x
O=C(/C=C/c1cccc(Cl)c1)NCc1cccs1	-82.6*	23.6	-1.6	0.4	0.1	16.1	90.2*	15.0	91.3*
O=S(=O)(/C=C/c1ccccc1)NC1CCCCCC1	22.4	31.1	x	0.6	0.4	x	x	x	x
Cc1nn(-c2cc(C(F)(F)F)ccn2)c(=O)o1	4.6	-11.2	-4.3	1.7	-0.1	x	x	x	x
Fc1ccc(CSc2nnc(-c3cccs3)o2)cc1	-89.3*	204.4	-7.3	-0.8	0.3	13.3	96.8*	8.6	97.3*
Cc1ccc(S(=O)(=O)N2CCOC2CNC(=O)C(=O)NCC(C)C)cc1 (stereo unspecified)	-4.9	-18.2	x	0.0	-0.2	x	x	x	x
Cc1ccc2sc(NC(=O)CN3C(=O)c4ccccc4C3=O)nc2c1C	-95.0*	-10.3	0.9	0.8	-0.1	-28.5	94.7*	-43.6	96.7*
CCOc1ccccc1NC(=O)c1nnn(CC(=O)Nc2ccc3c(c2)OCO3)c1N	5.5	3.8	2.9	0.9	0.2	x	x	x	x
COc1ccc(CCNC(=O)CSCc2ccc(Cl)cc2)cc1OC	12.4	1.1	-4.0	0.6	0.1	x	x	x	x
CCCCn1nc(C(=O)N(C)CC(=O)Nc2cccc(F)c2)c2ccccc2c1=O	3.2	-4.3	-2.6	-1.0	-0.1	x	x	x	x
C=CCNC(=O)NC(=O)CN1C(=O)NC(c2ccccc2)(c2ccccc2)C1=O	-84.9*	4.1	-4.1	0.2	-0.1	-4.0	93.6*	-9.4	95.7*
Cc1c(O)ccc(C(=O)COc2ccccc2F)c1O	u	-43.1	-0.4	-1.8	-0.3	28.7	88.6*	24.8	92.5*
c1ccc2c(CSc3nnc(-c4ccncc4)o3)cccc2c1	-83.3*	-0.2	6.6	0.3	0.3	5.0	94.3*	-7.9	95.6*
O=c1c2c(-c3ccccc3)csc2nc2c3ccccc3c(NCCN3CCOCC3)nn12	-96.4*	x	74.1*	x	0.0	76.5*	99.8*	u	99.9*
CNC[C@H]1Oc2ccc(NC(=O)CCN3CCOCC3)cc2CC(=O)N([C@H](C)CO)C[C@@H]1C	x	x	-1.9	x	x	x	x	x	x
